PAFAH1B2 FP inh – PAFAH1B2 (human) inhibition; 340,000 compounds, 1.2% hits; inhibition, % at 3.39 µM; recombinant PAFAH1B2, FP-rhodamine activity probe, fluorescence polarization;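 active = inhibition above the mean of all tested compounds plus 3 SD, cut at about 24% in these data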;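 note: 0% = enzyme with DMSO and 100% = wells lacking PAFAH1B2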
Target sequence (P68402 whole entry, looked up): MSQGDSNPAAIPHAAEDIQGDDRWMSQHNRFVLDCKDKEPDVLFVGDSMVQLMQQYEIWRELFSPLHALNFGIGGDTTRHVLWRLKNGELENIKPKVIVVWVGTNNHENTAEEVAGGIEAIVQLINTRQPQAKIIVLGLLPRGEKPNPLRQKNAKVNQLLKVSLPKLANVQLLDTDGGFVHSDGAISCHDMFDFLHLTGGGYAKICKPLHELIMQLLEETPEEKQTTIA
PAFAH1B3 FP inh – inhibitors of human PAFAH1B3; Q15102; recombinant PAFAH1B3, FP-rhodamine probe, fluorescence polarization; inhibition, % at 3.39 µM; 340,000 compounds, 0.28% hits; AID 492972;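 active = inhibition above the screen-wide average of all tested compounds plus 3 SD, cut at about 25% in these data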;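 note: 0% = enzyme with DMSO only and 100% = wells lacking PAFAH1B3 protein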
Target sequence (Q15102 whole entry, looked up): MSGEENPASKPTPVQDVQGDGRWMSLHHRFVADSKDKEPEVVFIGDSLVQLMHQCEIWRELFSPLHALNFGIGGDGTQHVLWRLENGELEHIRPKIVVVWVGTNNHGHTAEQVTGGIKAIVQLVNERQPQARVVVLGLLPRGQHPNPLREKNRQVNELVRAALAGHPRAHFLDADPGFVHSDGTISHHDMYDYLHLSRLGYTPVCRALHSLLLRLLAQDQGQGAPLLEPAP
PAFAH2 FP inh – PAFAH2 (human) inhibition | recombinant PAFAH2, FP-rhodamine activity probe, fluorescence polarization | inhibition, % at 3.39 µM | 340,000 compounds, 0.99% hits;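 active = inhibition above the mean over all tested compounds plus 3 SD, cut at about 30% in these data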;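 note: inhibitors block probe labeling of enzyme so polarization drops; 0% = enzyme with DMSO and 100% = wells lacking PAFAH2 protein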
EBNA-1 inh – blocks EBNA-1 binding to DNA | 300,000 compounds, 0.34% hits | AID 1950 | EBNA-1 DNA binding, fluorescence polarization | inhibition, % at 14.8 µM; in the data active = inhibition above about 28%
ZTA counter – ZTA (EBV) inhibition in EBNA-1 counter-screen | P03206 | ZTA-DNA binding, fluorescence polarization | inhibition, % at 11 µM | 320,000 compounds, 0.15% hits | AID 2234; in the data active = inhibition above about 33%
Target sequence (P03206 whole entry, looked up): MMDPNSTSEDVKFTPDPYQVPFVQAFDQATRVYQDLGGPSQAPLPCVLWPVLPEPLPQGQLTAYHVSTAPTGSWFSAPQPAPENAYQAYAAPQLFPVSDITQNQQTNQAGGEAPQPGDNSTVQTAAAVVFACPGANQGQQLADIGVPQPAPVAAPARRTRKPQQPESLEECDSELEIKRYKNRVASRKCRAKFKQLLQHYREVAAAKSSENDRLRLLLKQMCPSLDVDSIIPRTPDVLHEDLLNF
rCAG RNA binder – r(CAG) repeat RNA binding. TO-PRO-1 dye displacement fluorescence. inhibition, % at 3 µM. 370,000 compounds, 1.3% hits. AID 651821;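 active = inhibition above the plate cutoff, the mean of all test compounds on that plate plus 3 SD, cut at about 35% in these data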;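 note: 0% = DMSO alone and 100% = 100 µM mitoxantrone as full dye displacement; higher means more dye released from RNA so lower well fluorescence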
rCAG binder conf – r(CAG) RNA repeat binding, confirmation. AID 652065. 4,300 compounds, 70% hits. inhibition, % at 3 µM. TO-PRO-1 dye displacement fluorescence. shares compounds with rCAG RNA binder;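 active = inhibition above a per-plate cutoff, the mean inhibition of sample wells plus 3 SD, cut at about 35% in these data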;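 note: loss of TO-PRO-1 fluorescence as compound displaces dye from 1x1 AA loop RNA; 0% = DMSO only wells and 100% = 100 µM mitoxantrone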
DNA CAG counter – disrupts DNA CAG TO-PRO-1 complex, flagging rCAG hits. shares compounds with rCAG RNA binder. d(CAG) DNA oligo TO-PRO-1 dye displacement, fluorescence. inhibition, % at 3 µM. 4,300 compounds, 94% hits. AID 652068;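 active = inhibition above its plate's cutoff, the mean test-well inhibition plus 3 SD, cut at about 4.8% in these data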;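 note: 0% = DNA dye mix with DMSO and 100% = 100 µM mitoxantrone; hits displace the dye from DNA and so lower well fluorescence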
DNA CAG DR – DNA CAG dye complex inhibition, dose response counter-screen; shares compounds with rCAG RNA binder; DNA CAG/GTC duplex TO-PRO-1 dye displacement fluorescence; IC50, µM; 250 compounds, 20% hits; AID 686960; in the data active = IC50 below about 10 µM
* = called active by the depositor; x = not tested or not shown. An excerpt weighted towards active compounds, which were near 2.9% of everything screened.

SMILES | PAFAH1B2 FP inh | PAFAH1B3 FP inh | PAFAH2 FP inh | EBNA-1 inh | ZTA counter | rCAG RNA binder | rCAG binder conf | DNA CAG counter | others
Cc1ccc(/C=c2\s/c(=C(/C#N)C(=O)N3CCCC3)n(Cc3ccco3)c2=O)s1 | 4.4 | -3.5 | 1.4 | 19.5 | 2.7 | 34.6* | 12.4 | 10.2*
CCOC(=O)c1cccc(NC(=O)CN(C)S(=O)(=O)c2ccc(F)cc2)c1 | x | x | x | x | x | -1.1 | x | x
Cc1csc(NC(=O)Nc2ccc(Cl)cc2)n1 | -2.1 | 8.4 | 0.9 | 2.7 | 12.2 | 37.9* | 6.6 | 9.5*
O=C1NN(c2ccccc2)C(=O)/C1=C\c1ccccc1 | 2.7 | 8.5 | -0.1 | x | x | 9.7 | x | x
O=C1CC(c2ccc(O)c(O)c2)Oc2c1ccc(O)c2O (stereo not drawn) | 11.8 | 18.7 | 50.4* | 8.6 | 8.1 | 48.5* | 48.9* | 21.0*
COc1ccc(C(=O)N/N=C/c2ccc(OC)c(COc3ccccc3)c2)cc1 | -2.1 | -1.0 | 1.2 | 1.5 | -8.1 | -0.7 | x | x
Cc1ccc(S(=O)(=O)NN2C(=O)/C(=C\c3ccc(Cl)cc3)SC2=S)cc1 | 11.8 | 7.3 | 18.0 | -8.1 | -1.1 | 10.9 | x | x
C#Cc1cccc(OCC(C)CN2CCC(C(O)(c3ccccc3)c3ccccc3)CC2)c1 (stereo not drawn) | x | x | x | x | x | 0.4 | x | x
Cc1ccc2c(c1)N(CC(=O)N1CCCCC1)C(=O)CO2 | 0.3 | 3.2 | -1.0 | -9.2 | -4.9 | -1.0 | x | x
COc1ccc(/C=C2/SC(=S)N(NS(=O)(=O)c3ccc(C)cc3)C2=O)cc1 | -0.6 | -2.8 | 15.5 | -4.7 | 31.6 | 84.1* | 83.6* | 46.5*
COc1ccc(-c2csc(NC(=O)c3ccccc3NS(=O)(=O)c3ccc(C)cc3)n2)cc1 | 14.6 | 6.0 | 35.8* | -0.2 | 1.0 | 85.4* | 94.6* | 82.4*
O=C(CSc1nnc(SCc2ccccc2Cl)s1)N/N=C/c1ccc(C(=O)O)cc1 | -1.4 | 7.4 | 2.0 | 7.3 | 16.1 | 49.2* | 60.4* | 17.3*
O=C(CN(c1cccc(Br)c1)S(=O)(=O)c1ccccc1)N/N=C/c1cc([N+](=O)[O-])ccc1O | x | x | x | 2.2 | -13.9 | 77.4* | 88.7* | 61.7*
Cc1ccc(S(=O)(=O)Nc2c(C(=O)O)[nH]c3ccccc23)c(C)c1 | 16.0 | 10.7 | 12.3 | -14.1 | -4.4 | 57.7* | 29.8 | 7.3*
CN1C(=O)C[C@@](C#N)(C(=O)Nc2nc3ccc(F)cc3s2)[C@H]1c1ccccc1 | x | x | x | x | x | 2.7 | x | x
Cc1nn(-c2ccccc2)c(Cl)c1/C=N/Nc1ccc(Cl)c(C(=O)O)c1 | 7.1 | 5.2 | 20.1 | 18.2 | 9.0 | 26.1 | x | x
O=C(Nc1ccc2c(c1)OCCO2)C(c1ccccc1)n1c(=O)c(-c2ccco2)nc2ccccc21 (stereo not drawn) | x | x | x | x | x | 26.6 | x | x
S=C(Nc1ccc(Br)cc1)OC1CCC12CCC(c1ccccc1)CC2 (stereo not drawn) | x | x | x | x | x | 9.9 | x | x
CCCCOCCCNC(=O)C[C@H]1C[C@@]2(C(=O)OC)C(=C[C@H](C3CCCC3)O[C@@H]2C)N(Cc2ccco2)C1=O | x | x | x | x | x | 6.5 | x | x
CC1CCc2c(sc3nc(CN4CCN(S(=O)(=O)c5ccccc5[N+](=O)[O-])CC4)[nH]c(=O)c23)C1 (stereo not drawn) | -3.8 | -5.3 | -6.5 | -12.6 | -6.6 | 4.7 | x | x
O=C(COC(=O)c1cccc(F)c1)Nc1cccc(S(=O)(=O)N2CCCCC2)c1 | x | x | x | x | x | 5.0 | x | x
Cc1noc(NS(=O)(=O)c2ccc(NC(=O)CSc3nc4c(cc3C#N)CCCC4)cc2)c1C | 2.6 | 2.2 | 4.0 | -10.3 | 6.5 | 40.6* | 33.2 | 11.2*
O=C(NNC(=S)NCCc1ccccc1)c1ccc(Br)s1 | 22.0 | 7.6 | 6.2 | -12.8 | -11.7 | 54.0* | 46.5* | 14.4* | DNA CAG DR=>29.9
O=C1NN(c2ccccc2)C(=O)/C1=C\c1coc2ccc(O)cc2c1=O | 2.1 | 7.2 | 21.5 | -2.5 | -1.0 | 36.5* | 7.8 | 3.7
CSc1ccc(/C=C/C(=O)NC(=O)c2ccccc2O)cc1 | 4.0 | 1.0 | -3.5 | 7.4 | 17.6 | 38.2* | 25.9 | 8.7*
SMILES | PAFAH1B2 FP inh | PAFAH1B3 FP inh | PAFAH2 FP inh | EBNA-1 inh | ZTA counter | rCAG RNA binder | rCAG binder conf | DNA CAG counter | others
CCOC(=O)NC(=O)/C(C#N)=N\Nc1ccc(Cl)cc1 | -0.8 | 6.4 | 8.1 | -2.7 | -5.1 | 23.9 | x | x
COc1ccc(C(=O)/C=C/c2ccc(O)cc2)c(O)c1C/C=C(\C)CCC=C(C)C | 0.2 | -1.8 | -15.5 | x | x | 69.5* | 64.8* | 28.4*
O=C(O)c1ccc(Cl)c(S(=O)(=O)N(Cc2ccccc2)c2ccc(Cl)cc2)c1 | 21.1 | 2.3 | 15.2 | 4.6 | 1.4 | 73.0* | 64.9* | 25.9*
CCc1c(C)sc(NC(=O)c2cc(-c3ccco3)on2)c1C#N | 6.0 | 3.9 | 22.3 | -3.6 | 13.6 | 39.9* | 28.1 | 6.5*
Cc1ccc(NC(=S)NNC(=O)c2ccc(N3CCOCC3)c([N+](=O)[O-])c2)cc1Cl | 4.5 | 1.9 | 6.7 | 8.7 | 7.2 | 79.8* | 84.0* | 46.1*
O=C(O)c1ccccc1C(=O)Nc1nc(-c2ccc3ccccc3c2)cs1 | -1.3 | -1.6 | -46.4 | 1.5 | 9.9 | 70.2* | 63.3* | 26.3*
Cc1[nH]c2ccccc2c1/C=N/Nc1ccc([N+](=O)[O-])cc1 | -0.1 | 1.5 | -24.7 | -8.9 | -3.6 | 56.4* | 32.3 | 20.6*
Cc1ccc(Nc2nnc(SCC(O)=C(C#N)c3nc4ccccc4[nH]3)s2)c(C)c1 | 23.3 | 10.5 | 14.7 | x | x | 57.5* | 44.8* | 20.9*
COC(=O)[C@]12C[C@H](CC(=O)NCCCN3CCCC3=O)C(=O)N(Cc3ccc(Cl)cc3Cl)C1=C[C@H](C1CCCC1)O[C@@H]2C | x | x | x | x | x | 8.5 | x | x
Cc1[nH]c(=O)nc(SCc2ccc(Cl)c(Cl)c2)c1C#N | -0.5 | -2.5 | 6.9 | 3.8 | -1.9 | 37.7* | 30.4 | 7.2*
COc1cc(C2C(C#N)=C(N)Oc3c2c(-c2ccccc2)nn3-c2ccccc2)cc(OC)c1OC (stereo not drawn) | 0.9 | 11.6 | 4.7 | -6.6 | 9.4 | 61.9* | 24.6 | 8.5*
COc1cc(NS(=O)(=O)c2ccc(Nc3nc(-c4ccccn4)cs3)cc2)nc(OC)n1 | 13.5 | 9.9 | 21.7 | -14.2 | 1.5 | 44.6* | 34.4 | 8.9*

Source: PubChem BioAssay
